Bioassay records: PubChem BioAssay, several laboratories
HMGR II inh: inhibitors of E. faecalis class II HMGR, primary screen, biochemical, Enterococcus faecalis. AID 1066, 2008. purified E. faecalis HMGR, NADPH absorbance 340 nm kinetic. HMG-CoA reductase (Enterococcus faecalis, mvaE). inhibition, % at 10 µM. actives 0.41% (n = 190,000);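 active = inhibition above a set limit, the median over all tested compounds plus 3 SD, cut at about 9.5% in these data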;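 also: enzyme runs in reverse so mevalonate oxidation gives rising NADPH absorbance; 0% = complete reaction with DMSO and 100% = background rate lacking mevalonate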
PABP1 MLLE inh: inhibitors of PABP1 MLLE–PAM2 peptide binding, primary screen, biochemical, fluorescence polarization, FITC-PAM2, GST-MLLE | Polyadenylate-binding protein 1 (Homo sapiens), P11940 | inhibition, % at 20 µM | actives 0.36% (n = 360,000); in the data active = inhibition above about 35%, passing the limit was not always enough;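 also: plate controls were DMSO wells with GST-MLLE for no effect and wells lacking GST-MLLE protein for full effect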
PHOSPHO1 block: PubChem AID 1565; Phosphoethanolamine/phosphocholine phosphatase (Homo sapiens), Q8TCT1; recombinant PHOSPHO1, absorbance phosphatase assay; actives 1.1% (n = 290,000); inhibition, % at 13.3 µM; in the data active = inhibition above about 60%
Target sequence (Q8TCT1 whole entry, looked up): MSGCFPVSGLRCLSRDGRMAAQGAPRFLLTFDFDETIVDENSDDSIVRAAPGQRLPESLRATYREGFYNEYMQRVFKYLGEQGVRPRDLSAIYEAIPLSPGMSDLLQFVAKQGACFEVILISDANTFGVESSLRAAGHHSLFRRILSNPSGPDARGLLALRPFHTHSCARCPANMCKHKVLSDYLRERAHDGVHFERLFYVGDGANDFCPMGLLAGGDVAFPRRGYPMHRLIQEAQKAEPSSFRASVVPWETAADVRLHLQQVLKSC
PABP polyA inh: PABP poly(A) RNA binding inhibitors, primary screen, biochemical, fluorescence polarization, uHTS; Polyadenylate-binding protein 1 (Homo sapiens), P11940; calls only at 35 µM; actives 1% (n = 290,000); AID 2014, 2009;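 also: calls also rest on retests at 20 µM and on dose response follow-up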
eIF4H inh: human eIF4H binding inhibitors, primary screen, translation initiation inhibitor project, biochemical, uHTS, fluorescence polarization. eIF4H fluorescence polarization binding assay. inhibition, % at 35 µM. actives 0.94% (n = 290,000);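 also: calls also rest on retests at 20 µM and on dose response follow-up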
* hit, by the source's call; i = inactive; / = not tested or not shown; + = active, no number. This is a sample that favours compounds with a hit; in the whole collection about 2.4% have one here. Unless noted, no rule for the calls is given here.

SMILES | HMGR II inh | PABP1 MLLE inh | PHOSPHO1 block | PABP polyA inh | eIF4H inh
Cc1ccc(C(=O)Nc2ccccc2C(=O)N2CCCC(C)C2)cc1 (configuration not stated) | / | 3 | -2 | i | 4
O=C(NNC(=S)NC(=O)c1cccs1)c1ccc(O)cc1 | / | 15 | -21 | i | 14
CC(C)N1CCC(=O)NC1=O | / | -4 | / | / | /
Cc1cc(CNC[C@H]2O[C@@H](n3cnc4c(N)ncnc43)[C@H](O)[C@@H]2O)no1 | / | 1 | / | / | /
Oc1ccc2ccccc2c1/C=N/c1nc2c(s1)CCCC2 | -6 | 19 | 76* | i | 0
CC1=C(C#N)C(=O)N(C2CCS(=O)(=O)C2)C(=O)/C1=C\c1ccco1 (configuration not stated) | / | / | 3 | + | 102*
CCN=c1scc(-c2ccco2)n1/N=C/c1ccc(O)cc1 | -4 | -13 | 80* | i | 1
O=C(COc1ccc(-n2cnnn2)cc1)Nc1cccc(Cl)c1Cl | / | -8 | 23 | i | 65*
Cc1ccccc1N=C1NC(=O)/C(=C/c2cccn2-c2cccc(C(=O)O)c2)S1 | -4 | / | 53 | i | 98*
COc1cc(C2C(C#N)=C(N)Oc3cc(C)oc(=O)c32)cc2c1OCO2 (configuration not stated) | -5 | -21 | -21 | + | 69*
N#CC1=C(N)C(C#N)(C#N)C(c2ccncc2)C2CN(C(=O)OCc3ccccc3)CC=C12 (configuration not stated) | -2 | 13 | -1 | + | 75*
N#Cc1cccn1-c1nccs1 | -3 | 2 | 32 | i | 9
S=C(Nc1ccc2nc(-c3ccccn3)c(-c3ccccn3)nc2c1)N1CCCCCC1 | -6 | 30 | -97 | i | 45
CCOC(=O)c1cccc(NC(=O)Cn2nc(C)n3cccc3c2=O)c1 | / | 11 | 27 | i | -7
COc1cc(O)cc2cc3c(c(O)c12)C(=O)CC(C)(O)O3 (configuration not stated) | / | 45* | -1 | + | 72*
O=C1c2ccccc2C(=O)c2c(/C=C/N3CCCCC3)ccnc21 | / | 43* | / | / | /
O=C(Oc1c(Br)cc(C(=S)N2CCOCC2)cc1Br)c1ccc(Cl)cc1 | 2 | 27 | 96* | i | 1
Cc1cc(C)c2c(c1)C1C=CCC1C(c1ccc(S(=O)(=O)N3CCOCC3)cc1)N2 (configuration not stated) | -6 | 8 | -35 | i | -10
O=S(=O)(NC1Cc2ccccc2C1)c1ccccc1 | / | -2 | -2 | i | 1
Cc1cc(C(=O)Nc2ccccc2)c2ccccc2n1 | / | -8 | 29 | i | -1
Cc1ccc([N+](=O)[O-])cc1N=Nc1c(-c2ccc([N+](=O)[O-])cc2)[nH]n(C(N)=S)c1=O | -2 | 31 | 16 | i | 64
COc1ccc(NC(=O)CSc2nnc(NC(C)=O)s2)c([N+](=O)[O-])c1 | 1 | 37* | 28 | i | 2
CCNC(=S)NNC(=O)c1csc(C)c1 | 1 | -27 | 2 | i | 5
O=C1CCCC2=C1C(c1ccc(Cl)cc1)n1c(s/c(=C\c3ccc4ccncc4c3)c1=O)=N2 (configuration not stated) | -4 | -53 | 11 | + | 55*
Cc1cc(/C=c2/sc3nc4ccccc4n3c2=O)c(C)n1-c1ccccn1 | 4 | -39 | 75* | i | 22
SMILES | HMGR II inh | PABP1 MLLE inh | PHOSPHO1 block | PABP polyA inh | eIF4H inh
CN(C)CCOc1cc(Cl)cc(Cl)c1 | -1 | -3 | 32 | i | -1
CCc1nnc(NC(=O)CSc2nnc(CNc3ccc(Cl)cc3)o2)s1 | -2 | 16 | 62* | i | -2
CN(C)CCCNc1cc(O)c2ncccc2c1 | / | 41* | / | / | /
COc1ccc(-c2nnc3ccc(SC(C(C)=O)C(C)=O)nn23)cc1OC | -2 | 21 | 106* | i | 10
O=C(Cc1csc(N2CCOCC2)n1)N/N=C/c1ccc(O)c(O)c1O | 5 | 31 | 10 | + | 72
COc1ccc(CCNC(=O)CC(Cc2ccc(C)cc2)C(=O)O)cc1OC (configuration not stated) | / | 17 | 25 | i | -1
Cc1csc(SCC(=O)NC2CCS(=O)(=O)C2)n1 (configuration not stated) | / | 10 | / | / | /
CC(=O)CSc1ccc(C(=O)O)cn1 | -1 | 8 | 4 | i | -1
COc1ccccc1CNC(=O)COC(=O)c1ncc(Cl)c(Cl)c1Cl | / | -5 | / | / | /
O=C1NCCCC1C(=O)NCCNC(=O)C(F)(F)F (configuration not stated) | -3 | -13 | -8 | i | -7
